Several values for one entry are separate records, joined by “and”; a condition that tells them apart may be missing. Identical values can stand only once. Hit rate of the full screen: of about 5,500 compounds, about 2,000 (36%) were called active. Roughly 18% stayed inconclusive and do not appear here. Cut-off read from the data, not from the text of the source: active = normalized growth mostly below about 0.91 (no sharp cut-off); inconclusive = no clear call, values can overlap the other calls; inactive = mostly above about 0.92. Some of the results follow.
Experiment: chemical genetic growth profiling, strain panel (AID 1159580);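 note: tested at 20 µM; growth read once vehicle control cultures reached saturation at 30 °C; 1 = growth at the plate median or of vehicle wells; lower values mean less growth of the strain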
Conditions: S. cerevisiae deletion strains, growth OD

Measured: normalized growth

O=c1c(-c2ccc(O)cc2)coc2cc(O)ccc12
inactive: locus YAL013W, strain DEP1, hits give low values 0.964 | locus YAL021C, strain ccr4, hits give low values 0.996 | locus YAL026C, strain drs2, hits give low values 0.983 | locus YAL030W, strain snc1, hits give low values 0.989 | locus YAL040C, strain CLN3, hits give low values 1.01 | locus YBL061C, strain skt5, hits give low values 0.983 | locus YBR009C, strain hhf1, hits give low values 0.97 | locus YBR021W, strain FUR4, hits give low values 0.924 | locus YBR023C, strain chs3, hits give low values 0.978 | locus YBR171W, strain sec66, hits give low values 0.969 | locus YBR229C, strain ROT2, hits give low values 1.01 | locus YBR231C, strain swc5, hits give low values 0.986 | locus YBR279W, strain paf1, hits give low values 0.999 | locus YCL011C, strain gbp2, hits give low values 0.98 | locus YCL016C, strain dcc1, hits give low values 0.977 | locus YCL029C, strain bik1, hits give low values 0.983 | locus YCL061C, strain MRC1 (second series), hits give low values 1.01 | locus YCL061C, strain MRC1, hits give low values 0.975 | locus YCL069W, strain vba3, hits give low values 0.995 | locus YCR088W, strain abp1, hits give low values 0.987 | locus YDL005C, strain med2, hits give low values 0.976 | locus YDL035C, strain GPR1, hits give low values 1.01 | locus YDL040C, strain nat1, hits give low values 0.987 | locus YDL074C, strain BRE1, hits give low values 0.97 | locus YDL101C, strain DUN1, hits give low values 1.01 | locus YDL134C, strain PPH21, hits give low values 1 | locus YDL185W, strain tfp1, hits give low values 0.987 | locus YDL192W, strain arf1, hits give low values 1.01 | locus YDR001C, strain nth1, hits give low values 0.984 | locus YDR069C, strain doa4, hits give low values 0.985 | locus YDR101C, strain arx1, hits give low values 0.964 | locus YDR137W, strain rgp1, hits give low values 1 | locus YDR150W, strain NUM1, hits give low values 0.984 | locus YDR159W, strain sac3, hits give low values 0.974 | locus YDR162C, strain NBP2, hits give low values 1 | locus YDR195W, strain ref2 1.04 | locus YDR297W, strain sur2, hits give low values 0.978 | locus YDR318W, strain mcm21, hits give low values 0.99 | locus YDR334W, strain swr1, hits give low values 1 | locus YDR335W, strain msn5, hits give low values 0.992 | locus YDR363W, strain ESC2, hits give low values 1.01 | locus YDR388W, hits give low values 0.98 | locus YDR392W, strain spt3, hits give low values 0.849 | locus YDR502C, strain sam2, hits give low values 0.951 | locus YEL003W, strain gim4, hits give low values 0.989 | locus YEL037C, strain rad23, hits give low values 0.985 | locus YEL061C, strain CIN8 (second series), hits give low values 0.996 | locus YEL061C, strain CIN8, hits give low values 1.01 | locus YER002W, strain NOP16, hits give low values 0.992 | locus YER015W, strain faa2, hits give low values 0.993 | locus YER016W, strain bim1, hits give low values 0.982 | locus YER110C, hits give low values 0.974 | locus YER111C, strain swi4, hits give low values 0.98 | locus YER155C, strain BEM2 (second series), hits give low values 0.972 | locus YER155C, strain BEM2, hits give low values 0.992 | locus YER167W, strain BCK2, hits give low values 1 | locus YFR010W, strain ubp6, hits give low values 0.982 | locus YGL078C, strain dbp3, hits give low values 0.977 | locus YGL086W, strain mad1, hits give low values 0.969 | locus YGL167C, strain pmr1, hits give low values 0.981 | locus YGL173C, strain kem1, hits give low values 0.971 | locus YGL227W, strain vid30, hits give low values 0.984 | locus YGL240W, strain doc1, hits give low values 0.958 | locus YGL248W, strain PDE1, hits give low values 1.01 | locus YGL253W, strain hxk2, hits give low values 0.956 | locus YGR078C, strain PAC10, hits give low values 0.965 and 1.01 | locus YGR135W, strain pre9, hits give low values 0.957 | locus YGR229C, strain SMI1, hits give low values 0.974 | locus YGR252W, strain gcn5, hits give low values 0.825 | locus YHR013C, strain ard1, hits give low values 0.959 | locus YHR027C, strain rpn1, hits give low values 0.995 | locus YHR030C, strain SLT2, hits give low values 1.01 and 1.02 | locus YHR079C, strain IRE1 (second series), hits give low values 0.993 | locus YHR079C, strain IRE1, hits give low values 0.999 | locus YHR094C, strain hxt1, hits give low values 0.99 | locus YHR129C, strain ARP1, hits give low values 1.01 | locus YHR142W, strain chs7, hits give low values 0.943 | locus YHR200W, strain rpn10, hits give low values 0.979 | locus YIL066C, strain RNR3, hits give low values 1.02 | locus YIL073C, strain SPO22, hits give low values 0.951 | locus YIL125W, strain kgd1, hits give low values 0.988 | locus YIR030C, strain dcg1, hits give low values 0.978 | locus YJL092W, strain hpr5, hits give low values 0.981 | locus YJL095W, strain BCK1 (second series), hits give low values 0.98 | locus YJL095W, strain BCK1, hits give low values 0.977 and 1.03 | locus YJL115W, strain asf1, hits give low values 0.994 | locus YJL129C, strain trk1, hits give low values 0.969 | locus YJL134W, strain LCB3, hits give low values 1.01 | locus YJL154C, strain vps35, hits give low values 0.986 | locus YJL164C, strain tpk1, hits give low values 0.966 | locus YJL166W, strain qcr8, hits give low values 0.963 | locus YJL168C, strain set2, hits give low values 0.99 | locus YJL187C, strain SWE1 (second series), hits give low values 0.987 | locus YJL187C, strain SWE1, hits give low values 0.984 | locus YJR043C, strain POL32, hits give low values 0.994 | locus YJR066W, strain TOR1, hits give low values 0.989 | locus YKL009W, strain mrt4, hits give low values 0.951 | locus YKL068W, hits give low values 1 | locus YKL085W, strain MDH1 (second series), hits give low values 1.01 | locus YKL085W, strain MDH1, hits give low values 1.01 | locus YKL160W, strain elf1, hits give low values 0.971 | locus YKR001C, strain vps1, hits give low values 0.963 | locus YKR026C, strain gcn3, hits give low values 0.976 | locus YKR091W, strain srl3, hits give low values 0.982 | locus YLL001W, strain dnm1, hits give low values 0.945 | locus YLL026W, hits give low values 0.976 | locus YLL041C, strain sdh2, hits give low values 0.986 | locus YLR027C, strain aat2, hits give low values 0.973 | locus YLR039C, strain RIC1, hits give low values 1.05 | locus YLR058C, strain SHM2, hits give low values 1 | locus YLR102C, strain apc9, hits give low values 0.998 | locus YLR113W, strain HOG1, hits give low values 0.933 | locus YLR221C, strain rsa3, hits give low values 0.953 | locus YLR258W, strain gsy2, hits give low values 0.978 | locus YLR262C, strain YPT6 (second series), hits give low values 0.969 | locus YLR262C, strain YPT6, hits give low values 1.09 | locus YLR268W, strain sec22, hits give low values 0.949 | locus YLR320W, strain mms22, hits give low values 0.939 | locus YLR330W, strain CHS5, hits give low values 1 | locus YLR342W, strain FKS1 (second series), hits give low values 0.997 | locus YLR342W, strain FKS1, hits give low values 0.987 | locus YLR357W, strain rsc2, hits give low values 0.941 | locus YLR370C, strain arc18, hits give low values 0.982 | locus YLR371W, strain rom2, hits give low values 0.985 | locus YLR384C, strain iki3, hits give low values 1 | locus YLR418C, strain cdc73, hits give low values 0.888 | locus YML016C, strain PPZ1, hits give low values 1.02 | locus YML032C, strain rad52, hits give low values 0.977 | locus YML120C, strain ndi1, hits give low values 0.991 | locus YML124C, strain tub3, hits give low values 0.98 | locus YMR058W, strain fet3, hits give low values 0.981 | locus YMR078C, strain ctf18, hits give low values 0.979 | locus YMR125W, strain sto1, hits give low values 0.99 | locus YMR129W, hits give low values 0.989 | locus YMR205C, strain PFK2, hits give low values 0.957 | locus YMR223W, strain ubp8, hits give low values 0.978 | locus YMR231W, strain pep5, hits give low values 0.992 | locus YMR307W, strain GAS1, hits give low values 0.951 and 1.01 | locus YNL067W, strain RPL9B, hits give low values 0.966 | locus YNL071W, strain lat1, hits give low values 0.979 | locus YNL128W, strain TEP1, hits give low values 1 | locus YNL153C, strain GIM3, hits give low values 0.982 and 1.04 | locus YNL175C, strain NOP13, hits give low values 0.994 | locus YNL183C, strain NPR1, hits give low values 0.993 | locus YNL197C, strain WHI3, hits give low values 0.979 | locus YNL209W, strain ssb2, hits give low values 0.99 | locus YNL224C, strain SQS1, hits give low values 1 | locus YNL233W, strain BNI4, hits give low values 0.966 | locus YNL248C, strain rpa49, hits give low values 0.97 | locus YNL250W, strain rad50, hits give low values 1.01 | locus YNL271C, strain bni1, hits give low values 0.985 | locus YNL298W, strain CLA4, hits give low values 0.997 | locus YNL307C, strain MCK1, hits give low values 0.97 | locus YNL322C, strain KRE1 (second series), hits give low values 0.966 | locus YNL322C, strain KRE1, hits give low values 1 | locus YNR049C, strain mso1, hits give low values 0.985 | locus YNR052C, strain pop2, hits give low values 0.988 | locus YOL006C, strain TOP1, hits give low values 0.931 | locus YOL012C, strain htz1 0.695 | locus YOL147C, strain pex11, hits give low values 0.982 | locus YOR001W, strain rrp6, hits give low values 1 | locus YOR061W, strain CKA2, hits give low values 1.02 | locus YOR069W, strain VPS5, hits give low values 1.01 | locus YOR070C, strain gyp1, hits give low values 0.982 | locus YOR080W, strain dia2, hits give low values 0.98 | locus YOR083W, strain WHI5 (second series), hits give low values 1.05 | locus YOR083W, strain WHI5, hits give low values 0.945 | locus YOR106W, strain vam3, hits give low values 0.954 | locus YOR136W, strain idh2, hits give low values 0.97 | locus YOR144C, strain elg1, hits give low values 0.985 | locus YOR184W, strain ser1, hits give low values 0.935 | locus YOR231W, strain MKK1, hits give low values 1.03 | locus YOR265W, strain rbl2, hits give low values 0.985 | locus YOR270C, strain vph1, hits give low values 0.913 | locus YOR290C, strain snf2, hits give low values 0.902 | locus YOR316C, strain cot1, hits give low values 0.986 | locus YPL051W, strain arl3, hits give low values 0.988 | locus YPL055C, strain LGE1, hits give low values 0.958 | locus YPL078C, strain atp4, hits give low values 0.956 | locus YPL106C, strain sse1, hits give low values 0.935 | locus YPL240C, strain hsp82, hits give low values 1 | locus YPL241C, strain CIN2, hits give low values 1 | locus YPL256C, strain CLN2, hits give low values 0.992 | locus YPR119W, strain clb2, hits give low values 0.984 | locus YPR141C, strain kar3, hits give low values 0.997 | locus YPR163C, strain tif3, hits give low values 0.982 | locus YPR167C, strain met16, hits give low values 0.984 | strain wtn01, hits give low values 0.953

Reference: PubChem BioAssay AID1159580 (chemical genetic matrix, 2015)
